# 5HT1a antag: antagonists of human 5-HT1a serotonin receptor | P08908 | CHO 5-HT1a Ga15 NFAT-bla reporter, antagonist mode | inhibition, % at 10 µM | hit rate 0.68% among 62,000 | AID 612;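 active = inhibition above the mean of all tested compounds plus 3 SD, cut at about 43% in these data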;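 note: receptor stimulated by 5-CT agonist at 100 nM near EC80; beta-lactamase reporter measured by ratiometric fluorescence of a cleavable substrate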
# Target sequence (P08908 whole entry, looked up): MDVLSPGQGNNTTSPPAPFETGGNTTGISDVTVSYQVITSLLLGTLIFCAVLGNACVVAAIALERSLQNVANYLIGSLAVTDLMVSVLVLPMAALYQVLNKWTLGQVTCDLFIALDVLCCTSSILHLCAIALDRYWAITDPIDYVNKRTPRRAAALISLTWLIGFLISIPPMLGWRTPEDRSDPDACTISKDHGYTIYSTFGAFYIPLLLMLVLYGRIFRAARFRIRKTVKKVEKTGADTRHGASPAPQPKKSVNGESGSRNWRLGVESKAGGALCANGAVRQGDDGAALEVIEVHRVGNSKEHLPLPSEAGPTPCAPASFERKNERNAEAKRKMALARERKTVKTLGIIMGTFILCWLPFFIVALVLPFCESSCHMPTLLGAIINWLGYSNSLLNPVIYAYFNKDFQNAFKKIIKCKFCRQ
# 5HT1E antag: antagonists of human 5-HT1E serotonin receptor | CHO 5-HT1E Ga15 NFAT-bla reporter, FRET, antagonist | inhibition, % at 6 µM | hit rate 0.99% among 65,000;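 active = inhibition above a set limit, the mean inhibition across every tested compound plus 3 SD, cut at about 29% in these data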;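 note: signal is the 460 over 535 nm emission ratio of beta-lactamase substrate; 0% = agonist plus DMSO wells and 100% = wells without agonist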
# HTR1A agonist: activates the human 5-HT1a serotonin receptor. P08908. CHO 5-HT1a Ga15 NFAT-bla reporter, FRET ratio; 0% basal, 100% maximal reference agonist. activation, % at 10 µM. hit rate 0.56% among 65,000;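 active = activation above the screen-wide mean activation plus 3 SD, cut at about 19% in these data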;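 note: 0% = DMSO wells and 100% = 5-CT at EC100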
# 5HT1E ag: 5-HT1E (human) receptor agonism; P28566; CHO 5-HT1E Ga15 NFAT-bla reporter, FRET; 0% DMSO wells, 100% control agonist wells; activation, % at 6 µM; hit rate 0.69% among 65,000; AID 574;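 active = activation above a set limit, the screen-wide mean activation plus 3 SD, cut at about 8.5% in these data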;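 note: 100% = positive control agonist at 1 µM giving full maximal response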
# mHtt clearance: mutant huntingtin protein clearance; HeLa Exon1htt(103Q)mCFP, aggregate imaging; zero = plate's median compound well; AID 853; inhibition, % at 1.5 µM; hit rate 0.42% among 47,000;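 active = inhibition of aggregate fluorescence above about 70%, also judged a hit by eye on the cell image, limit read from the data, passing the limit was not always enough; inconclusive = no rule stated for this call; inactive = not judged a hit on image review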;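 note: cells exposed to compound for three days before fixation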
# The depositor's hits bear a star; u = inconclusive; x = no result shown. A selection: hits, their analogues and other compounds. The true share with any hit is near 2.3%.
SMILES,5HT1a antag,5HT1E antag,HTR1A agonist,5HT1E ag,mHtt clearance
CN1CCN(Cc2cc(COCc3ccccc3)c3cccnc3c2O)CC1,28,48*,-2,5,x
COc1cc2c(cc1OC)/C(=C/C(=O)N1CCOCC1)NC(C)(C)C2,0,30*,-1,0,x
c1ccc(-c2cc(-c3nn4c(-c5ccco5)nnc4s3)c3ccccc3n2)cc1,8,17,0,0,-25
N#Cc1nc(COc2ccc(Cl)cc2)oc1N1CCCCCC1,28,15,-2,0,x
CCSc1nnc(NC(=O)C2CCCN(S(=O)(=O)c3cnc[nH]3)C2)s1 (stereo unspecified),-4,0,1,0,-6
Cn1c(=O)[nH]c(=O)c2c1nc(N1CCCC1)n2CCCSc1nc2ccccc2o1,-5,14,2,1,x
CC(C)(C)N1C(=O)Cc2c1nc(N)c1c(N)nc(N3CCCCC3CO)c(C#N)c21 (stereo unspecified),53*,34*,-1,0,-38
COCCN1Cc2cccc(C(=O)NCc3ccccn3)c2C1=O,-2,0,-2,0,64
CCOCCCNC(=O)CCSc1ccc(C)cc1,x,x,x,x,-37
Cc1ccccc1CS(=O)(=O)c1nnc([C@H](CC(C)C)NC(=O)OC(C)(C)C)o1,39,36*,3,2,x
O=C1c2cnc3nc(SCc4ccc(Cl)cc4)nn3c2CC2c3ccccc3CCN12 (stereo unspecified),x,x,x,x,0
O=C(CN1C(=O)CSC1=O)Nc1ccccc1N1CCOCC1,8,8,-4,10*,x
COCCOC(=O)c1c(C)nc(SCC(=O)Nc2ccc(OC)cc2)c(C#N)c1-c1ccco1,x,34*,5,0,x
Cc1cc(C)n(CCc2nc3c4ccccc4n(CC(=O)Nc4ccc(Cl)cc4F)c(=O)n3n2)n1,-5,-7,-1,0,x
Cc1cc(C)cc(N(CC(=O)NCc2cccnc2)S(C)(=O)=O)c1,-8,0,0,17*,x
CC(C)Oc1ccc(C2/C(=C(/O)c3ccc(F)cc3)C(=O)C(=O)N2CCCN(C)C)cc1 (stereo unspecified),-6,-6,-1,-1,x
Cc1ccc(C)c(N2CCN(C(=O)c3ccc(CS(=O)(=O)c4ccccc4C)o3)CC2)c1,6,17,2,0,-32
CC1Cc2ccccc2N1C(=O)CSc1nnnn1C(C)C (stereo unspecified),x,x,x,x,4
CCc1cc2c3c(c(=O)oc2cc1O)CCCC3,6,-3,2,0,x
O=C(NCc1ccco1)C(c1cccs1)N(C(=O)Cc1cccs1)c1ccccc1 (stereo unspecified),52*,15,-2,-2,48
COC(=O)c1ccc2c(=O)n(Cc3ccc4c(c3)OCO4)c(SCC(=O)N3CCCC3)nc2c1,5,12,96*,-5,x
CCc1nnc(NC(=O)CCN2C(=O)c3ccccc3C2=O)s1,4,-6,3,16*,22
Cc1ccc(C(=O)CCNc2ccc(Cl)cc2)o1,x,x,x,x,22
O=C(c1ccco1)N1CCCN(C(=O)c2ccco2)CC1,-12,0,0,1,x
Cc1sc2ncn(CC(=O)OC(C)C(=O)NC(C)(C)C)c(=O)c2c1C (stereo unspecified),-5,-1,98*,0,x
SMILES,5HT1a antag,5HT1E antag,HTR1A agonist,5HT1E ag,mHtt clearance
COc1ccc(Cl)cc1N(CC(=O)Nc1ccc2c(c1)OCCO2)S(C)(=O)=O,6,24,-1,-1,19
C1CNCCNCCNCCN1,x,-9,2,0,x
Cc1ccccc1Cn1ccc(NC(=O)c2cc3nc(-c4ccco4)cc(C(F)(F)F)n3n2)n1,-15,-5,74*,2,-78
COc1ccc(N2C(=O)CC(NCc3ccncc3)C2=O)cc1 (stereo unspecified),1,77*,-1,0,x
Cn1c2ccc(Cl)cc2c2nc3ccccc3nc21,10,37*,2,0,x
COc1ccccc1N(CC(=O)NCc1cccnc1)S(C)(=O)=O,2,1,-2,0,x
COc1ccc2sc(C)nc2c1NC(C)=O,1,-2,0,-1,x
Cc1cccc(N2CCN(C(=O)c3ccc(CS(=O)(=O)c4ccccc4C)o3)CC2C)c1 (stereo unspecified),46*,40*,1,0,x
Nn1cc(-c2ccccc2)nc1SCC(=O)N1CCN(S(=O)(=O)c2ccc(Cl)cc2)CC1,-4,-8,-3,1,x
COc1ccc(C2=CC(c3ccc(OC)c(OC)c3)n3nnnc3N2)c(OC)c1 (stereo unspecified),6,29*,0,0,x
Cc1noc(C)c1COc1ccc(C(=O)OCc2nnc(-c3ccc(Cl)cc3)o2)cc1,-5,0,0,0,20
CCCN=Cc1sc2ccc(OCC)cc2c1O,26,9,-3,35*,x
CCN(CC)S(=O)(=O)c1ccc(/C(O)=C(\C#N)c2nc3ccccc3n2C)cc1,-23,39*,15,0,-9
C=CCn1c(SCC(=O)N2CCOCC2)nc2scc(-c3ccco3)c2c1=O,1,13,29*,-2,x
Cc1ccc(-n2ncc3c(N4CCN(c5ccccc5)CC4)ncnc32)c(C)c1,x,51*,1,1,x
COc1ccc(/C=C2/SC(=O)N(NS(=O)(=O)c3ccccc3)C2=S)cc1OC,x,x,x,x,-96
COc1cc2c(cc1OC)C(C(=O)Nc1ccc3c(c1)OCCO3)C(c1cccnc1)N(C)C2=O (stereo unspecified),8,20,-2,-2,8
Cc1ccc2nc(SCCC#N)nc(C)c2c1,2,-4,1,0,x
Clc1ccccc1CN(Cc1ccccc1)C(c1cccs1)c1nnnn1C1CCCC1 (stereo unspecified),x,x,x,x,-88
COc1ccc2nc(SCc3nc(N)nc(Nc4ccccc4)n3)[nH]c2c1,6,40*,5,2,45
CC(=O)Nc1cccc(NC(=O)CCCC(=O)O)c1,5,4,-3,28*,34
Cc1cc(NC(=O)CSc2nc(C3CC3)nc3sc4c(c23)CCC(C)C4)no1 (stereo unspecified),2,3,0,0,72*
CC(=O)N(C)c1ccc(NS(=O)(=O)Cc2ccccc2)cc1,-7,1,69*,0,23
Oc1c(I)cc(Cl)c2cccnc12,x,-15,-2,2,x
Cc1cc(NC(=O)C2CC2)ncc1NC(=O)C12CC3CC(CC(C3)C1)C2,3,6,-1,0,-20
CCC(C)(C(=O)NC1CCCC1)N(CC1CCCO1)C(=O)c1ccc2c(c1)OCO2 (stereo unspecified),12,-7,-2,-1,x
COc1ccc(OC)c(NC(=O)CCN2CCN(c3ccccc3)CC2)c1,5,2,0,0,x
Cc1ccc(Nc2cc(C)nn2-c2nc(C)cc(C)n2)cc1,17,9,-1,1,-9
COC(=O)c1ccc(-n2c(C)cc(/C=N/n3cnnc3)c2C)cc1,2,2,-2,19*,x
